Data: PubChem BioAssay AID651699 (Sanford-Burnham Center for Chemical Genomics, 2012)
The campaign covered roughly 360,000 compounds. About 2,100 (0.58%) were called active. The sample holds actives, similar compounds and a random draw of the others, so the mix is not that of the screen. A number with no mark means an inactive call. No stated cut-off is given here; in the data, active means inhibition above about 36%; inactive means the rest.

The molecules below were run against NEDD8-conjugating enzyme Ubc12 (Homo sapiens) + NEDD8-activating enzyme E1 regulatory subunit (Homo sapiens) (UniProt P61081+Q13564) (assay: inhibitors of cullin neddylation, primary screen, biochemical, TR-FRET, uHTS, NAE and Ubc12 (AID 651699)). Settings: at 25 µM, hits give high values.
Sequence of NEDD8-conjugating enzyme Ubc12 (Homo sapiens) + NEDD8-activating enzyme E1 regulatory subunit (Homo sapiens) (P61081 whole entry, looked up): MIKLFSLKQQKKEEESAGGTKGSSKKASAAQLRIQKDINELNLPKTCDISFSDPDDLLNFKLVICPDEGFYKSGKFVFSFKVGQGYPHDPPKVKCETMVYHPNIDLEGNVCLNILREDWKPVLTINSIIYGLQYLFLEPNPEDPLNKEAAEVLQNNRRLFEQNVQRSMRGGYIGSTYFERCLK
Sequence of NEDD8-conjugating enzyme Ubc12 (Homo sapiens) + NEDD8-activating enzyme E1 regulatory subunit (Homo sapiens) (Q13564 whole entry, looked up): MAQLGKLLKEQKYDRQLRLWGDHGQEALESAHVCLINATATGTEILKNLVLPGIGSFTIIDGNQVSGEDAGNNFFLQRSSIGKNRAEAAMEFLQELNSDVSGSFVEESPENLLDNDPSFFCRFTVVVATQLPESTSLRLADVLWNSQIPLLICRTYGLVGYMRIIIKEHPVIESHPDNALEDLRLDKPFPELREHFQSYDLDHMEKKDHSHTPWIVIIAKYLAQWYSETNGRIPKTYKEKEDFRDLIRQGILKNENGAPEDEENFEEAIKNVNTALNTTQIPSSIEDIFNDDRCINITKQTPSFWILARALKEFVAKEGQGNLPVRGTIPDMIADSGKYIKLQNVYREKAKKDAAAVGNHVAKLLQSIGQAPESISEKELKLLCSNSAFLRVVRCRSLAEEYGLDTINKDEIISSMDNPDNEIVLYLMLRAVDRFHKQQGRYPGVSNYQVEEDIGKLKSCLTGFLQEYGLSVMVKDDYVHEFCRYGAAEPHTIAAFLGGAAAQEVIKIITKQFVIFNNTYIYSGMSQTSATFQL

Structure (SMILES)	inhibition
COc1ccccc1/C=C/C(=O)NC(=S)N1CCOCC1	-10.5%
O=S(=O)(NC1CC2CCC1C2)c1ccc(Cl)cc1 (stereo unspecified)	-2.94%
CC1(C(=O)NS(=O)(=O)c2ccc(C#N)cc2)CCN1C(=O)CC1CCCC1 (stereo unspecified)	-3.86%
CCOC(=O)c1cc(C(=O)Nc2ccc(S(=O)(=O)Nc3ccc(OC)cc3)cc2)nn1C	-1.03%
COc1cccc(/C=C/C(=O)OCC(=O)N2CCCc3ccccc32)c1	40.6% (active)
CCN(C[C@H]1N[C@@](CC)(C(=O)OC)[C@H]2C(=O)N(Cc3ccccc3)C(=O)[C@@H]12)S(=O)(=O)c1ccc(C(F)(F)F)cc1	2.27%
Cc1ccc(-n2nc3c(c2NC(=O)c2ccc4c(c2)OCO4)CSC3)c(C)c1	18.4%
COC(=O)c1noc(C)c1-c1ccnn1C(=O)c1ccc(Cl)cc1	-11.9%
O=S(=O)(Nc1ccccn1)c1cccc(S(=O)(=O)c2ccc(Cl)cc2)c1	-0.91%
CCN1CCCC1Cn1cnc2c([nH]c3cc(OC)ccc32)c1=O (stereo unspecified)	1.83%
CC(=O)NS(=O)(=O)c1ccc(N/C(N)=N/c2nc(C)cc(C)n2)cc1	-11.7%
C=CCn1c(COc2ccc(F)cc2)nnc1SCC(=O)Nc1cccc(S(N)(=O)=O)c1	5.06%
CSc1nc2nc3c(c(=O)n2[nH]1)CCC3	-7.01%
O=C(CSc1nnc(-c2ccncc2)n1C1CCCCC1)Nc1ccccc1	-3.98%
CCOc1ccc(NC(=O)c2ccc(CSc3nnnn3C)cc2)cc1	1.1%
C=CCNC(=O)C1CC=CCC1C(=O)O (stereo unspecified)	4.38%
O=C(NCCCO)c1cc2c([nH]c3ccccc32)c(-c2ccc(F)cc2)n1	44.3% (active)
Cc1ccc(O)c(NC(=S)NC(=O)COc2ccc(Br)cc2)c1	12.7%
O=c1c2c(nc3cc(-c4cccc(Cl)c4)[nH]n13)CCCC2	40.3% (active)
CCN(CC(=O)NCc1cccs1)c1nnnn1-c1ccccc1	0.19%
CC(=O)Oc1c(C(=O)c2nnc(C)o2)c(=O)n(Cc2ccccc2)c2ccccc12	40% (active)
CCOc1ccc(/C=N\NC(=O)c2c(C)nc3cc(C)ccn23)cc1	2.94%
CCNC(=O)CN(c1ccc(C)cc1)S(=O)(=O)c1ccc(SC)cc1	-3.17%
COc1cccc(/C=N/NC(=O)C(=O)N2CCCC2)c1	-14.6%
CC(C)C[C@H]1CNC(=O)C(=O)N1C[C@@H]1CCCN1C[C@H](Cc1ccccc1)N1C[C@H](CC(C)C)N(CC2CCCCCC2)C(=O)C1=O	7.12%
CC1=CC2=NC(=O)/C(=C/c3coc4ccccc4c3=O)C(=N)N2O1	-38.8%
